# Results: publication PMC10812921, “Transcriptional Coactivator BOB1 (OBF1, OCA-B) Modulates the Specificity of DNA Recognition by the POU-Domain Factors OCT1 and OCT2 in a Monomeric Configuration”
# What was measured:
# POU1 (OCT1 POU domain) = POU1 (OCT1 POU domain) (human, UniProt P14859 260-458); assay: EMSA-SELEX-seq; no BOB1; 20 mM Tris-HCl pH 7.6, 140 mM NaCl, 10% glycerol, 0.5 mM EDTA, 0.05% Triton X-100, 0.1 mg/mL BSA, 0.1 mg/mL poly(dI-dC), 5 mM DTT, room temperature, 20 min; high values mean tight binding; details: protein: recombinant; dsDNA, one strand shown
# POU1 (OCT1 POU domain), sequence (P14859 260-458): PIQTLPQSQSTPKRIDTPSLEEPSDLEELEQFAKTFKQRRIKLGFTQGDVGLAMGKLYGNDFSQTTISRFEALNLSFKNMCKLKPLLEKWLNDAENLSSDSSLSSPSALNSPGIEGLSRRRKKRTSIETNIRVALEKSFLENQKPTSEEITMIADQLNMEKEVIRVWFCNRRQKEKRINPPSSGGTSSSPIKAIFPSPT
# In short: (§1)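 With or without 28 ng coactivator protein, 30 ng of tagged POU-domain protein was combined with 300 ng of a PCR-amplified double-stranded random 35-nt library in 20 μL Tris–HCl pH 7.6 binding buffer for 20 min at RT. The protein came from E. coli BL21 and had been purified under denaturing conditions and renatured. Four rounds of cutting complex bands from native 6% PAGE, elution and PCR amplification preceded Illumina sequencing. The binding preference figure is the percentage of sequenced 8-mers matching a motif pattern.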
# POU2 (OCT2 POU domain) = target: T1, POU2 (OCT2 POU domain) (human, UniProt P09086 175-386); assay: as above; details: protein: recombinant; dsDNA, one strand shown
# T1 sequence: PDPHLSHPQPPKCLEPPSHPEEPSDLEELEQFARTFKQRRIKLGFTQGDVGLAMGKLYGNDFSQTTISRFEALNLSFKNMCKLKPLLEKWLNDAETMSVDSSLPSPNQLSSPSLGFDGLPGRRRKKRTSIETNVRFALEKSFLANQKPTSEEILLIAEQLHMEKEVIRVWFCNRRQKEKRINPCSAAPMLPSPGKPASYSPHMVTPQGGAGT
# In short: as §1
# [1] = target: POU1 (OCT1 POU domain);BOB1 (OBF1, OCA-B) (human;human, UniProt P14859;Q16633 260-458;1-256, |); assay: EMSA-SELEX-seq; with BOB1 (ternary complex band); 20 mM Tris-HCl pH 7.6, 140 mM NaCl, 10% glycerol, 0.5 mM EDTA, 0.05% Triton X-100, 0.1 mg/mL BSA, 0.1 mg/mL poly(dI-dC), 5 mM DTT, room temperature, 20 min; high values mean tight binding; details: protein: recombinant;recombinant; copies: 1;1; dsDNA, one strand shown
# In short: as §1
# [2] = target: T2, POU2 (OCT2 POU domain);BOB1 (OBF1, OCA-B) (human;human, UniProt P09086;Q16633 175-386;1-256, |); assay: as above; details: protein: recombinant;recombinant; copies: 1;1; dsDNA, one strand shown
# T2 sequence 1: T1 sequence
# T2 sequence 2: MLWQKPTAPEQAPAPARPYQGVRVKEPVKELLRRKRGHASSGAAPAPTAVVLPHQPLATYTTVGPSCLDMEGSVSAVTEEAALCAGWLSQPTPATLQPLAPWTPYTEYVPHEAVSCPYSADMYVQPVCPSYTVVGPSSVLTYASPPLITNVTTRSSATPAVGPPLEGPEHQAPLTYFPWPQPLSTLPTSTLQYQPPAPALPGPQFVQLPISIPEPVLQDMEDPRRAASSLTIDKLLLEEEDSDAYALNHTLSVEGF
# In short: as §1
sequence,measurement,setting,value
ACAAAAAT,binding signal,POU1 (OCT1 POU domain),0.0938 % of ANNNNAAN 8-mers
same,binding signal,POU2 (OCT2 POU domain),0.0667 % of ANNNNAAN 8-mers
same,binding signal,[1],0.114 % of ANNNNAAN 8-mers
same,binding signal,[2],0.0768 % of ANNNNAAN 8-mers
ATGCGAAG,binding signal,POU1 (OCT1 POU domain),0.0538 % of ANNNNAAN 8-mers
same,binding signal,POU2 (OCT2 POU domain),0.0604 % of ANNNNAAN 8-mers
same,binding signal,[1],0.0523 % of ANNNNAAN 8-mers
same,binding signal,[2],0.057 % of ANNNNAAN 8-mers
AATGCAAA,binding signal,POU1 (OCT1 POU domain),1.36 % of ANNNNAAN 8-mers
same,binding signal,POU2 (OCT2 POU domain),1.1 % of ANNNNAAN 8-mers
same,binding signal,[1],2.58 % of ANNNNAAN 8-mers
same,binding signal,[2],3.21 % of ANNNNAAN 8-mers
AAAATAAC,binding signal,POU1 (OCT1 POU domain),0.0782 % of ANNNNAAN 8-mers
same,binding signal,POU2 (OCT2 POU domain),0.0696 % of ANNNNAAN 8-mers
same,binding signal,[1],0.0816 % of ANNNNAAN 8-mers
same,binding signal,[2],0.0735 % of ANNNNAAN 8-mers
ATGACAAG,binding signal,POU1 (OCT1 POU domain),0.0404 % of ANNNNAAN 8-mers
same,binding signal,POU2 (OCT2 POU domain),0.0351 % of ANNNNAAN 8-mers
same,binding signal,[1],0.0336 % of ANNNNAAN 8-mers
same,binding signal,[2],0.0289 % of ANNNNAAN 8-mers
AACGGAAA,binding signal,POU1 (OCT1 POU domain),0.0561 % of ANNNNAAN 8-mers
same,binding signal,POU2 (OCT2 POU domain),0.0552 % of ANNNNAAN 8-mers
same,binding signal,[1],0.0741 % of ANNNNAAN 8-mers
same,binding signal,[2],0.0561 % of ANNNNAAN 8-mers
ACCCAAAG,binding signal,POU1 (OCT1 POU domain),0.0198 % of ANNNNAAN 8-mers
same,binding signal,POU2 (OCT2 POU domain),0.0184 % of ANNNNAAN 8-mers
same,binding signal,[1],0.0203 % of ANNNNAAN 8-mers
same,binding signal,[2],0.0206 % of ANNNNAAN 8-mers
AAATGAAG,binding signal,POU1 (OCT1 POU domain),0.17 % of ANNNNAAN 8-mers
same,binding signal,POU2 (OCT2 POU domain),0.188 % of ANNNNAAN 8-mers
same,binding signal,[1],0.186 % of ANNNNAAN 8-mers
same,binding signal,[2],0.2 % of ANNNNAAN 8-mers
AACGGAAC,binding signal,POU1 (OCT1 POU domain),0.0187 % of ANNNNAAN 8-mers
same,binding signal,POU2 (OCT2 POU domain),0.0201 % of ANNNNAAN 8-mers
same,binding signal,[1],0.025 % of ANNNNAAN 8-mers
same,binding signal,[2],0.0206 % of ANNNNAAN 8-mers
ATTTAAAA,binding signal,POU1 (OCT1 POU domain),0.303 % of ANNNNAAN 8-mers
same,binding signal,POU2 (OCT2 POU domain),0.299 % of ANNNNAAN 8-mers
same,binding signal,[1],0.178 % of ANNNNAAN 8-mers
same,binding signal,[2],0.137 % of ANNNNAAN 8-mers
AGGTTAAT,binding signal,POU1 (OCT1 POU domain),0.174 % of ANNNNAAN 8-mers
same,binding signal,POU2 (OCT2 POU domain),0.216 % of ANNNNAAN 8-mers
same,binding signal,[1],0.0921 % of ANNNNAAN 8-mers
same,binding signal,[2],0.108 % of ANNNNAAN 8-mers
AACGAAAC,binding signal,POU1 (OCT1 POU domain),0.0225 % of ANNNNAAN 8-mers
same,binding signal,POU2 (OCT2 POU domain),0.027 % of ANNNNAAN 8-mers
same,binding signal,[1],0.0238 % of ANNNNAAN 8-mers
same,binding signal,[2],0.0157 % of ANNNNAAN 8-mers
AACACAAC,binding signal,POU1 (OCT1 POU domain),0.016 % of ANNNNAAN 8-mers
same,binding signal,POU2 (OCT2 POU domain),0.019 % of ANNNNAAN 8-mers
same,binding signal,[1],0.014 % of ANNNNAAN 8-mers
same,binding signal,[2],0.0272 % of ANNNNAAN 8-mers
AGCGAAAC,binding signal,POU1 (OCT1 POU domain),0.0183 % of ANNNNAAN 8-mers
same,binding signal,POU2 (OCT2 POU domain),0.023 % of ANNNNAAN 8-mers
same,binding signal,[1],0.0137 % of ANNNNAAN 8-mers
same,binding signal,[2],0.0198 % of ANNNNAAN 8-mers
ACGGCAAC,binding signal,POU1 (OCT1 POU domain),0.0141 % of ANNNNAAN 8-mers
same,binding signal,POU2 (OCT2 POU domain),0.0109 % of ANNNNAAN 8-mers
same,binding signal,[1],0.0152 % of ANNNNAAN 8-mers
same,binding signal,[2],0.0124 % of ANNNNAAN 8-mers
ACTCTAAG,binding signal,POU1 (OCT1 POU domain),0.0214 % of ANNNNAAN 8-mers
same,binding signal,POU2 (OCT2 POU domain),0.0224 % of ANNNNAAN 8-mers
same,binding signal,[1],0.0258 % of ANNNNAAN 8-mers
same,binding signal,[2],0.0206 % of ANNNNAAN 8-mers
ATCATAAT,binding signal,POU1 (OCT1 POU domain),0.131 % of ANNNNAAN 8-mers
same,binding signal,POU2 (OCT2 POU domain),0.164 % of ANNNNAAN 8-mers
same,binding signal,[1],0.0706 % of ANNNNAAN 8-mers
same,binding signal,[2],0.0636 % of ANNNNAAN 8-mers
AAAATAAG,binding signal,POU1 (OCT1 POU domain),0.13 % of ANNNNAAN 8-mers
same,binding signal,POU2 (OCT2 POU domain),0.125 % of ANNNNAAN 8-mers
same,binding signal,[1],0.148 % of ANNNNAAN 8-mers
same,binding signal,[2],0.114 % of ANNNNAAN 8-mers
AACTAAAG,binding signal,POU1 (OCT1 POU domain),0.024 % of ANNNNAAN 8-mers
same,binding signal,POU2 (OCT2 POU domain),0.0311 % of ANNNNAAN 8-mers
same,binding signal,[1],0.0293 % of ANNNNAAN 8-mers
same,binding signal,[2],0.0355 % of ANNNNAAN 8-mers
ATTCTAAT,binding signal,POU1 (OCT1 POU domain),0.448 % of ANNNNAAN 8-mers
same,binding signal,POU2 (OCT2 POU domain),0.532 % of ANNNNAAN 8-mers
same,binding signal,[1],0.12 % of ANNNNAAN 8-mers
same,binding signal,[2],0.152 % of ANNNNAAN 8-mers
ACAATAAT,binding signal,POU1 (OCT1 POU domain),0.0778 % of ANNNNAAN 8-mers
same,binding signal,POU2 (OCT2 POU domain),0.0978 % of ANNNNAAN 8-mers
same,binding signal,[1],0.0515 % of ANNNNAAN 8-mers
same,binding signal,[2],0.0528 % of ANNNNAAN 8-mers
AGTTAAAA,binding signal,POU1 (OCT1 POU domain),0.0778 % of ANNNNAAN 8-mers
same,binding signal,POU2 (OCT2 POU domain),0.0915 % of ANNNNAAN 8-mers
same,binding signal,[1],0.0831 % of ANNNNAAN 8-mers
same,binding signal,[2],0.0537 % of ANNNNAAN 8-mers
AGTCCAAG,binding signal,POU1 (OCT1 POU domain),0.0236 % of ANNNNAAN 8-mers
same,binding signal,POU2 (OCT2 POU domain),0.0253 % of ANNNNAAN 8-mers
same,binding signal,[1],0.0261 % of ANNNNAAN 8-mers
same,binding signal,[2],0.0215 % of ANNNNAAN 8-mers
AGGGTAAA,binding signal,POU1 (OCT1 POU domain),0.0706 % of ANNNNAAN 8-mers
same,binding signal,POU2 (OCT2 POU domain),0.0857 % of ANNNNAAN 8-mers
same,binding signal,[1],0.0679 % of ANNNNAAN 8-mers
same,binding signal,[2],0.0966 % of ANNNNAAN 8-mers
AGTAGAAA,binding signal,POU1 (OCT1 POU domain),0.0511 % of ANNNNAAN 8-mers
same,binding signal,POU2 (OCT2 POU domain),0.0708 % of ANNNNAAN 8-mers
same,binding signal,[1],0.0464 % of ANNNNAAN 8-mers
same,binding signal,[2],0.052 % of ANNNNAAN 8-mers
ACAAAAAC,binding signal,POU1 (OCT1 POU domain),0.0488 % of ANNNNAAN 8-mers
same,binding signal,POU2 (OCT2 POU domain),0.0397 % of ANNNNAAN 8-mers
same,binding signal,[1],0.0706 % of ANNNNAAN 8-mers
same,binding signal,[2],0.0405 % of ANNNNAAN 8-mers
ATTACAAA,binding signal,POU1 (OCT1 POU domain),0.0919 % of ANNNNAAN 8-mers
same,binding signal,POU2 (OCT2 POU domain),0.0955 % of ANNNNAAN 8-mers
same,binding signal,[1],0.08 % of ANNNNAAN 8-mers
same,binding signal,[2],0.0685 % of ANNNNAAN 8-mers
AGACCAAT,binding signal,POU1 (OCT1 POU domain),0.0275 % of ANNNNAAN 8-mers
same,binding signal,POU2 (OCT2 POU domain),0.0219 % of ANNNNAAN 8-mers
same,binding signal,[1],0.0261 % of ANNNNAAN 8-mers
same,binding signal,[2],0.033 % of ANNNNAAN 8-mers
